GRK2 aptamer HTS: blocks RNA aptamer binding to human GRK2; AID 488847; bead flow cytometry, FAM-aptamer displacement from GRK2; P25098; inhibition of aptamer binding, % at 10 µM; hit rate 0.59% among 330,000;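 active = inhibition of aptamer binding above 40%, roughly 3 SD of noise, on plates passing a quality check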;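 also: median bead fluorescence of bound FAM aptamer so fluorescent compounds give negative values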
Target sequence (P25098 whole entry, looked up): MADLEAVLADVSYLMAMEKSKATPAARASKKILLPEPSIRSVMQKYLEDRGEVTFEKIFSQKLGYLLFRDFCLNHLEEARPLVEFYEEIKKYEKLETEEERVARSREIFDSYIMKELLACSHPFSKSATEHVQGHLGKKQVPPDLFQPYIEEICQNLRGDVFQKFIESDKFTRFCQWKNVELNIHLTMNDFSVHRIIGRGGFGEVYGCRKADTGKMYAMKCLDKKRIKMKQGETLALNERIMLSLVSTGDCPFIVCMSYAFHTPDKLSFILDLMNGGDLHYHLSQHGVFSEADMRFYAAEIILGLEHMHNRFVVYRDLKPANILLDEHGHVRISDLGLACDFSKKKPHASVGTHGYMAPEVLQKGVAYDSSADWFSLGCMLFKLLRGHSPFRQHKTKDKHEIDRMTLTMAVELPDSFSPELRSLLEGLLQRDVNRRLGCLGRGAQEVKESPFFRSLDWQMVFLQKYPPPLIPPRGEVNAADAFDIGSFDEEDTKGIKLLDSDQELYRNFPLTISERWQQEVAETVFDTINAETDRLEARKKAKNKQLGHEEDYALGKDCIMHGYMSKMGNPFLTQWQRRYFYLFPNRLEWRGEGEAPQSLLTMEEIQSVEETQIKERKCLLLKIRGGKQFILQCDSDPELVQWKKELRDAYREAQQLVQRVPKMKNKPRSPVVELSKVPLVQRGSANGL
Pemphigus Ab inh: blocks pemphigus antibody binding to human desmoglein-3; P32926; DSG3-coupled beads, scFv-anti-DSG3-GFP binding, flow cytometry; active compounds read low; binding (percent of control), % at 10 µM; hit rate 0.48% among 310,000; AID 588358;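 active = binding more than 3 SD below its plate's average and above zero; inconclusive = below that plate limit but binding exactly zero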;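 also: hits lower antibody fragment binding to DSG3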
PREPL inh: human PREPL enzyme inhibition; hit rate 0.68% among 320,000; AID 2751; inhibition, % at 5.96 µM; recombinant PREPL, fluorescence polarization activity-based probe; Q4J6C6; in the data active = inhibition above about 43%
VLA-4 inh: inhibition in a human VLA-4 binding assay; VLA-4 expressing cells, ligand binding flow cytometry; inhibition, % (about 7 µM as worked out from the volumes in the protocol); hit rate 0.2% among 330,000; in the data active = inhibition above about 50%
JMJD2C inh: blocks human GASC-1 demethylase activity; GST-JMJD2C(1-420) H3K9me3 demethylation, DELFIA europium; AID 2099; inhibition, % at 2.35 µM; Q9H3R0; hit rate 0.069% among 330,000;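 active = more than half of a compound's replicate wells show inhibition beyond 50%, single wells judged on their own value; inconclusive = some, but no more than half, of replicates pass 50% inhibition; inactive = no replicate passes 50% inhibition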;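 also: signal counts dimethyl H3K9 product captured on neutravidin plate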
Each line names hits and unclear results; the compound was inactive in the other large screens. Only some compounds are listed: those with a hit (about 1.6% of all), similar ones and a draw of the others.

Cc1cc(=O)oc2cc(OCC(=O)Nc3cccc(S(=O)(=O)N(C)C)c3)ccc12	GRK2 aptamer HTS 56.0
O=C(COC(=O)Cc1ccc(Cl)cc1)Nc1ccc2[nH]c(=O)[nH]c2c1	Pemphigus Ab inh inconclusive
Fc1cccc(NCCc2c[nH]c3ccccc23)n1	none
Cc1nc([N+](=O)[O-])c(SCC(N)=O)n1Cc1ccccc1	none
Cc1ccc(CNC(=O)COC(=O)CN2C(=O)C3CC=CCC3C2=O)cc1 (stereo not drawn)	none (no result: Pemphigus Ab inh)
CC(=O)NC1C(=O)N=C(SCC(=O)Nc2ccc(C(F)(F)F)cc2Cl)NC1=O (stereo not drawn)	none
Fc1cccc(CN2CCN(Cc3nc(-c4cnccn4)no3)CC2)c1	Pemphigus Ab inh -16.5
CCCn1nc(C(=O)N(C)CC(=O)Nc2ccc(OCC)c(OCC)c2)c2ccccc2c1=O	none
COc1ccc(S(=O)(=O)Nc2cccc3c2O[C@H](CN(C)Cc2ccc(C(=O)O)cc2)[C@@H](C)CN([C@H](C)CO)C3=O)cc1	JMJD2C inh 58.2
O=C(O[C@@H]1OC2COC(=O)c3cc(O)c(O)c(O)c3-c3c(cc(O)c(O)c3O)C(=O)O[C@@H]([C@H]1O)[C@@H]2O)c1cc(O)c(O)c(O)c1	PREPL inh 54.0, JMJD2C inh inconclusive
COC(=O)c1ccccc1NC(=O)COc1ccccc1	none
Nc1c(/C=C2/C=CC(=O)C(O)=C2)c(=O)nc2sc(CC(=O)N3CCCCC3)nn12	GRK2 aptamer HTS 41.0
CCOC(=O)Nc1sc(NS(=O)(=O)c2ccc(C)cc2)nc1C	Pemphigus Ab inh 73
CCN(CC)S(=O)(=O)c1ccc(Cl)c(NC(=O)COc2ccc3c(C)cc(=O)oc3c2)c1	GRK2 aptamer HTS 100.0
CCCCC1=CC2=C(c3ccco3)C(=O)C(C)(OC(=O)c3ccc(OC)cc3)C(=O)C2=CN1CCCCO (stereo not drawn)	none
CC(=O)N1CCN(C(=O)CN2C(=O)NC(C)(c3ccc4ccccc4c3)C2=O)CC1 (stereo not drawn)	Pemphigus Ab inh inconclusive
C/C(=N\NC(=O)c1cccc(N/N=C(\C)c2ccccc2)c1)c1ccccc1	none
COc1ccc(OCc2cc(C(=O)O)c(C)o2)cc1	GRK2 aptamer HTS 64 (no result: Pemphigus Ab inh)
O=C(CSc1nnc(-c2ccccc2F)n1C1CC1)N1CCCC1	none (no result: GRK2 aptamer HTS, PREPL inh, VLA-4 inh, JMJD2C inh)
CC(C)c1ccc(NC(=O)COC(=O)c2nn(C)c(=O)c3ccccc23)cc1	none (no result: Pemphigus Ab inh)
Cc1ccc(NC(=O)c2sc(N)nc2-c2ccc([N+](=O)[O-])cc2)cc1C	Pemphigus Ab inh 62.9
Cc1cc(C)cc(NC(=S)NC2CC3CCC(C2)N3Cc2ccco2)c1 (stereo not drawn)	none
Cc1nc(NS(=O)(=O)c2ccccc2)sc1NC(=O)Nc1ccc(Cl)cc1	none
Cc1cc(C)nc(NCc2ccc(Cl)cc2)n1	JMJD2C inh 68 (no result: GRK2 aptamer HTS)
O=C1C(Cc2ccc(O)cc2)NC(=S)N1c1ccccc1 (stereo not drawn)	none
O=C(COc1ccc([N+](=O)[O-])cc1)NNC(=S)NC(=O)c1ccc(Br)cc1	VLA-4 inh 61.0
CCN(C(=O)COC(=O)/C=C/c1ccco1)C1CCCCC1	GRK2 aptamer HTS 49 (no result: Pemphigus Ab inh)
C1=C(c2ccccc2)Nc2ncnn2C1c1ccccc1 (stereo not drawn)	Pemphigus Ab inh 68.7
O=C(NCc1ccccc1)c1ccc(NC(=O)C2CCC2)cc1	none (no result: GRK2 aptamer HTS, PREPL inh, VLA-4 inh, JMJD2C inh)
Cc1cc2oc(=O)cc(-c3ccccc3)c2c(C)c1-c1ccc(F)c(Cl)c1	Pemphigus Ab inh 74.1 (no result: PREPL inh, VLA-4 inh, JMJD2C inh)
COC(=O)[C@@H](Cc1ccccc1)NC(=O)Cn1cnc2c(SC)nc(N)nc21	none
COCCCNC(=O)c1c(N)n(/N=C/c2cccs2)c2nc3ccccc3nc12	Pemphigus Ab inh 79.0
CCN(CC)Cc1cc(C(=O)O)c(C)o1	none
Cc1csc(NC(=O)C(NS(=O)(=O)c2ccc(Br)s2)c2ccccc2)n1 (stereo not drawn)	Pemphigus Ab inh 86
Cc1[nH]c2ccccc2c1C(=O)C(=O)N1CCN(c2ccccc2F)CC1	none
Cc1nn(Cc2ccc(F)cc2)c2sc(C(=O)Nc3ccccc3N3CCOCC3)cc12	Pemphigus Ab inh 85.6
COc1ccc(CC(=O)Nc2cccc(-c3csc(C)n3)c2)cc1	Pemphigus Ab inh -20
CC1CCN(C2=C(NS(=O)(=O)c3ccccc3)C(=O)c3ccccc3C2=O)CC1	none
Cc1ccc(NC(=S)NCc2ccccc2)cc1[N+](=O)[O-]	none (no result: Pemphigus Ab inh)
Cc1ccc(Cl)cc1NC(=O)c1cc2ccccc2cc1O	none
O=C(CSc1nnc(-c2ccccc2O)o1)Oc1ccc(Br)cc1	none
Cc1ccc(N(CC(=O)NC(C)(C)C)C(=O)CNC(=O)c2cccs2)c(C)c1	Pemphigus Ab inh 80.6
O=C1NN(c2cccc(Br)c2)C(=O)/C1=C/c1ccc(-c2cc([N+](=O)[O-])ccc2O)o1	Pemphigus Ab inh 82.3
O=C(O)COc1ccc(/C=N/NC(=O)c2ccc(-c3csc(Nc4ccc(Cl)cc4)n3)cc2)cc1	Pemphigus Ab inh 30.6 (no result: GRK2 aptamer HTS, PREPL inh, VLA-4 inh)
C[C@H]1[C@H](C)CC[C@]2(C(=O)O)CC[C@]3(C)C(=CC[C@@H]4[C@@]5(C)C[C@@H](O)[C@H](O)C(C)(C)[C@@H]5CC[C@]43C)[C@H]12	Pemphigus Ab inh 84.9
O=C(/C=C/c1ccco1)N1CCN(S(=O)(=O)c2cccc([N+](=O)[O-])c2)CC1	GRK2 aptamer HTS 79.0 (no result: Pemphigus Ab inh)
O=C(CS(=O)CC(=O)N(CC(=O)NC1CCCC1)C1CCCCC1)Nc1ccc(F)cc1 (stereo not drawn)	none
COc1cc(/C(C)=N/NC(=O)c2cccc(S(=O)(=O)N3CCCC3)c2)cc(OC)c1OC	GRK2 aptamer HTS 50
CC(C)c1ccc(C(N)=S)cc1	none
O=C(NCCCO)c1ccc2nc(-c3ccco3)c(-c3ccco3)nc2c1	Pemphigus Ab inh 36 (no result: GRK2 aptamer HTS, PREPL inh, VLA-4 inh, JMJD2C inh)
COc1ccc(N2CCN(S(=O)(=O)c3ccc(C(=O)NC4CCCC4)cc3)CC2)cc1	Pemphigus Ab inh 75.0
CCc1ccccc1NC(=O)c1ccc2nc(N3CCOCC3)sc2c1	none
Cc1ccc(CSc2nnc([C@@H]3CCCN3C(=O)OC(C)(C)C)o2)cc1	none (no result: Pemphigus Ab inh)
Cc1ccc2nc(-c3ccc(F)cc3)nc(SCC(=O)NCC3CCCO3)c2c1 (stereo not drawn)	none (no result: Pemphigus Ab inh)
CC1CCN(S(=O)(=O)c2ccc3[nH]c(=O)[nH]c3c2)CC1	JMJD2C inh 58.2
O=C(Nc1ccc(N2CCOCC2)cc1)c1ccc2nc(-c3ccco3)c(-c3ccco3)nc2c1	Pemphigus Ab inh 2.0
COc1ccc(NC(=O)COC(=O)CCc2ccccc2)c(OC)c1	Pemphigus Ab inh 48
COCCOC(=O)c1c(NC(=O)COC(=O)Cc2cccc(OC)c2)sc(C(N)=O)c1C	GRK2 aptamer HTS 83.0
O=C(COC(=O)c1ccccc1NCCO)Nc1cc(C(F)(F)F)ccc1N1CCOCC1	none (no result: Pemphigus Ab inh)
CCOc1ccc(-c2csc(NC(=O)c3cccc(N4C(=O)CCC4=O)c3)n2)cc1	Pemphigus Ab inh 57
Cc1ccc(CN2CCN(/N=C/C(Br)=C\c3ccccc3)CC2)cc1	Pemphigus Ab inh 82.8
NC(=O)c1ccc(NC(=O)c2ccc3c(c2)CCN3S(=O)(=O)c2ccccc2)cc1	Pemphigus Ab inh 10
CC(=O)Nc1cc(=O)c2cccnc2[nH]1	Pemphigus Ab inh 72.7 (no result: GRK2 aptamer HTS, PREPL inh, VLA-4 inh, JMJD2C inh)
Cc1ccc2c(c1)C1C=CCC1C(C(=O)O)N2 (stereo not drawn)	GRK2 aptamer HTS 68.0 (no result: Pemphigus Ab inh)
CCc1ccc(OCC(=O)c2c(O)c3ccccc3oc2=O)cc1	Pemphigus Ab inh 50
COc1ccc(S(=O)(=O)N2CCN(CC(=O)Nc3ccccc3OC)CC2)cc1	Pemphigus Ab inh 75.0
C=CCn1c(O)c(N=O)c2ccccc21	none
O=C(NCc1cccs1)c1cccnc1C(=O)O	JMJD2C inh 59 (no result: Pemphigus Ab inh)
